From PubChem
This is a sample that favours compounds with a hit; in the whole collection about 11% have one here.
hNpr1 antagonist = blocks ANP-stimulated signaling of human Npr1 receptor | P16066 | HEK293 hNpr1 GloSensor cGMP, ANP-stimulated luminescence | Potency, µM (titrated, usually from 46.3 µM), inactives show at the highest dose activity change, negative = inhibition, hits mostly inhibitors | 1.6% of 76,000 active; calls by dose curve; further: nearly all actives have a fitted effect of over 60% in size
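Compound pre-incubated 30 min at room temperature on GloSensor-loaded HEK293 cells stably carrying hNpr1 and the pGS-40F cGMP biosensor. Stimulation uses hNppA at 0.1 nM final; luminescence is taken at baseline and 20 min post-agonist.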
3T3 cytotox = cytotoxic compounds in NIH 3T3 cells | NIH 3T3 viability, CellTiter-Glo ATP luminescence, 48-72 h | Potency, µM (titrated, usually from 96.7 µM), inactives show top-dose activity change, negative = cytotoxicity, most hits filed as inhibitors | 4.3% of 94,000 active | AID 1345082; further: nearly all actives have a fitted effect of over 55% in size
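Cytotoxicity is measured as loss of cellular ATP: NIH 3T3 cells (400/well) are exposed to compound for 48 or 72 hr at 37 °C, then CellTiter-Glo luminescence is imaged after 10 min at room temperature.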
HEK cytotox = HEK 293 cell cytotoxicity; AID 1345083; 6.6% of 94,000 active; Potency, µM (series often up to 115 µM), for inactives: at the top dose activity change, negative = cytotoxicity, most hits filed as inhibitors; HEK 293 viability, ATP luminescence (CellTiter-Glo), 48-72 h; further: nearly all actives have a fitted effect of over 60% in size
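Read-out: CellTiter-Glo ATP luminescence. Cells: HEK 293, 250 cells/well. Exposure: 48 or 72 hr, 37 degree Celsius.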
Luciferase inh = blocks purified firefly luciferase enzyme activity. purified P. pyralis luciferase, luminescence, biochemical. Potency, µM (titrated, usually from 115 µM), most hits filed as inhibitors. 2.5% of 76,000 active; further: nearly all actives have a fitted effect of over 65% in size
Target sequence (P08659 whole entry, looked up): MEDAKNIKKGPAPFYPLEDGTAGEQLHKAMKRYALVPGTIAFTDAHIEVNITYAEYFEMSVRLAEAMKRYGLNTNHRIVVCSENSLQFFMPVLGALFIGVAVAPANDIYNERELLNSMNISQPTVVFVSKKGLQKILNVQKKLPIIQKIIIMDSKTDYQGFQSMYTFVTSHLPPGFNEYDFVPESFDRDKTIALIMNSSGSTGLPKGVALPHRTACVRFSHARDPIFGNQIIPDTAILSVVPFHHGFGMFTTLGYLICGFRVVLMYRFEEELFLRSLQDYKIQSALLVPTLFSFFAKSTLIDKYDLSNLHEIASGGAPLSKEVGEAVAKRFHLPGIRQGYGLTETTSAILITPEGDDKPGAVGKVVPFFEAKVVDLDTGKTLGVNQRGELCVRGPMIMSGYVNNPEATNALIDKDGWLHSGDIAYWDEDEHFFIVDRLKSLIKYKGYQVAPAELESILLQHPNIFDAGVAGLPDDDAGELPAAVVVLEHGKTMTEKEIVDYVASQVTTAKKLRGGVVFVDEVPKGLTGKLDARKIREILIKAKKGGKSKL
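Purified 10nM P. pyralis luciferase with 10uM D-luciferin and 10uM ATP in 50mM Tris acetate pH 7.5, 10mM Mg acetate, 0.01% Tween-20, 0.05% BSA. qHTS titration; luminescence read by CCD imager.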
* marks the source's active call; other numbers are inactive results; i = inactive; u = inconclusive; x = not tested or not shown; [ ] = remark or other dose. Unless noted, the call rests on the fitted dose curve; in most records, active means well fitted curve in the direction sought with a large enough effect; inconclusive means small, poorly fitted or top-dose-only effect, or another doubt; inactive means no such curve, though single readings can be large; an effect the other way counts as inactive or inconclusive. On the % scale 0 is the no-effect control and ±100 the full control effect; potency means the concentration at half of the fitted maximal effect.

SMILES | hNpr1 antagonist | 3T3 cytotox | HEK cytotox | Luciferase inh
C=CCNC(=O)[C@@H]1Cc2cn(Cc3nccn3C)c3cccc(c23)[C@H](CC(C)C)N1 | -2%[70.6 µM] | 79µM* | u | i
CC(C)C[C@@H]1N[C@H](C(=O)N2CCOCC2)Cc2cn(CC3CC3)c3cccc1c23 | -14%[70.6 µM] | u | 89µM* | i
CN(Cc1cnccn1)C(=O)c1csc2nc(-c3cccc(C(F)(F)F)c3)cn12 | 16% | u | u | u
CCC(=O)N1CCc2ccc(C(=O)NC3CC3)cc21 | 2% | 4% | -5% | i
COc1ccc(-c2cnc([C@@H]3COCCN3Cc3ccccc3O)[nH]2)cc1 | 2%[70.6 µM] | u | -24%[172 µM] | i
C=CCCOC(=O)N1CC(=O)N(Cc2cccc(F)c2)CC(O)C1 (stereo not given) | x | u | i | x
Cc1ccccc1N1CCN(C2CCCN(Cc3ccc(C#CC(C)(C)O)cc3)C2)CC1 (stereo not given) | -3% | -22% | u | i
COc1ccc(-c2cc(N3CCCN(C(=O)Cc4c[nH]c5ccccc45)CC3)n[nH]2)cc1 | -23% | u | u | i
Cc1ccc(NC(=O)N2CCc3c(C(=O)NCc4ccncc4)cccc32)cc1 | 13µM* | -26% | 32µM* | 0.56µM*
COc1ccc(CNC(=O)N2CC(n3cc(C(=O)NCC4CC4)nn3)C2)cc1 | x | -3% | 4% | x
Cc1nc(N2CCCCC2)n(CC(=O)Nc2cccc(Cl)c2)c(=O)c1C | -7% | u | u | i
COc1ccccc1Cn1c(-c2ccc(Cl)cc2)nc(C)c(CCO)c1=O | 7% | u | 32µM* | i
COCCn1c(=O)c(C(=O)N2CCN(C(=O)C3CCCC3)CC2)nc2cccnc21 | x | -8% | i | x
CC(=O)NC1(C)CCN(Cc2ccc(-c3cccc(Cl)c3)cc2)C1 (stereo not given) | -22%[70.6 µM] | u | 89µM* | i
Cn1nc(-c2cccc(F)c2)c(N2CCCC2)c1NC(=O)NCc1ccccc1 | x | u | 50µM* | x
O=C(NCc1ccccc1)Nc1cccc(-c2nnc3n2CCCC3)c1 | -3% | -14% | u | i
CCCNc1cc(N2CCC(CCC(=O)N3CCN(c4ccc(F)cc4)CC3)CC2)ncn1 | 11µM* | 20µM* | u | u
COc1ccc(C(=O)NC2CCN(c3cc(-c4ccccc4)[nH]n3)CC2)c(OC)c1 | -5% | u | 79µM* | i
COC(=O)CNC(=O)c1nc2sccn2c1-c1cccc(C(F)(F)F)c1 | x | u | -7%[172 µM] | x
c1ccc(CCN2CCNc3cc(-c4cn[nH]c4)ncc3C2)cc1 | -27%[70.6 µM] | 89µM* | u | i
COc1ccc(CN2CC(CN[S+](=O)([O-])c3ccccc3)C3(C2)CN(c2ccccc2)C3)cc1O (stereo not given) | -11% | 22µM* | u | i
O=C1CO[C@H]2CCN(CCCc3ccccc3)CC[C@@H]2N1c1ccccc1 | -26%[70.6 µM] | 89µM* | 100µM* | i
COc1ccccc1-c1cccc(CN2CCCC(C(=O)Nc3ccc(F)cc3)C2)c1 (stereo not given) | x | u | 13µM* | x
CC(C)C[C@@H]1N[C@H](C(=O)NCc2ccccc2)Cc2c[nH]c3cccc1c23 | -18%[70.6 µM] | 32µM* | 35µM* | i
COc1cccc(C(=O)NC2CCN(c3ccnc4ccnn34)CC2)c1 | x | u | 35µM* | x
SMILES | hNpr1 antagonist | 3T3 cytotox | HEK cytotox | Luciferase inh
c1ccc2c(N3CCN(Cc4cc5n(n4)CCNC5)CC3)nsc2c1 | 4% | u | 40µM* | i
CN1CCNc2cc(-c3ccc(N4CCOCC4)cc3)ncc2C1 | -19%[70.6 µM] | u | u | i
c1cc(-c2cc(-c3ccncc3)c3cncn3c2)c2[nH]ncc2c1 | -24%[70.6 µM] | -45%[138 µM] | -45%[172 µM] | i
Cc1noc2c(-c3cccc(CO)c3)cc(-c3ccc(F)cc3)nc12 | 2%[70.6 µM] | u | 71µM* | i
Cc1ccc(NC(=O)N[C@H]2C[C@@H](c3nc(-c4ccccn4)no3)N(C)C2)cc1 | -1%[70.6 µM] | -25%[174 µM] | u | i
Cc1cc(C)n(CCC(=O)N[C@@H]2CN(Cc3ccccc3)C[C@H]2CN(C)C)n1 | -2% | 4% | 4% | i
CC1(O)CCCN(c2ccc(-c3nc(CCCc4ccccc4)no3)cn2)C1 (stereo not given) | u | u | 32µM* | 35µM*
Cc1ccc(-c2ncc(C(=O)Nc3ccc(F)cc3C)c(-c3ccncc3)n2)cc1 | -3% | 22µM* | 40µM* | i
Cc1noc(-c2cn(C3CCCN(C(=O)c4cccc5[nH]ccc45)C3)nn2)n1 (stereo not given) | -15% | -32% | u | u
